Bioassay records deposited in PubChem by several laboratories.
Myeloid diff MLP – myeloid differentiation induction; ER-HoxA9 myeloid progenitors, lysozyme-GFP differentiation, flow cytometry; calls only at 10 µM; hit rate 1% among 360,000; AID 624256;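 active means normalized GFP-positive differentiation at or above the plate's own cutoff, the solvent-only control mean plus 3 SD; inconclusive means no clear call, values can overlap the other calls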;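 further: cells exposed to compound for four days before flow analysis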
TPT1 inh – C. albicans TPT1 enzyme inhibition | inhibition, % at 5 µM | recombinant caTPT1, FP RNA substrate dephosphorylation | AID 1962 | hit rate 0.81% among 300,000;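 active means inhibition above the mean of all tested compounds plus 3 SD, set per screening campaign, cut at about 24% in these data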
HNF4A DNA FP – change in binding of human HNF4 alpha to DNA | AID 1224865 | P41235 | activity change, % at 10 µM | hit rate 0.3% among 360,000 | HNF4a-FITC DNA binding, fluorescence polarization, 1 h; in the data active means activity change above about 30%, passing the limit was not always enough
Rpn11 inh – inhibitors of human proteasome Rpn11. hit rate 0.59% among 360,000. inhibition, % at 20 µM. AID 588493. human 26S proteasome, Ub4-pepOG fluorescence polarization; 20S core pre-blocked with epoxomicin. O00487;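 active means inhibition at 20 µM, scaled to each plate's controls, above about 33%, limit read from the data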
Rpn11 inh conf – confirmation of human proteasome Rpn11 inhibitors; shares compounds with Rpn11 inh; purified human 26S proteasome, Ub4-pepOG fluorescence polarization; proteasome pretreated with epoxomicin; inhibition, % at 20 µM; hit rate 29% among 1,900
MMP-2 counter – blocks human MMP-2, flagging nonselective RPN11 hits; inhibition, % at 20 µM; hit rate 4% among 1,900; recombinant MMP-2, FRET peptide cleavage fluorescence; shares compounds with Rpn11 inh;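 further: human MMP-2 activated beforehand with APMA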
Target sequence (P08253 whole entry, looked up): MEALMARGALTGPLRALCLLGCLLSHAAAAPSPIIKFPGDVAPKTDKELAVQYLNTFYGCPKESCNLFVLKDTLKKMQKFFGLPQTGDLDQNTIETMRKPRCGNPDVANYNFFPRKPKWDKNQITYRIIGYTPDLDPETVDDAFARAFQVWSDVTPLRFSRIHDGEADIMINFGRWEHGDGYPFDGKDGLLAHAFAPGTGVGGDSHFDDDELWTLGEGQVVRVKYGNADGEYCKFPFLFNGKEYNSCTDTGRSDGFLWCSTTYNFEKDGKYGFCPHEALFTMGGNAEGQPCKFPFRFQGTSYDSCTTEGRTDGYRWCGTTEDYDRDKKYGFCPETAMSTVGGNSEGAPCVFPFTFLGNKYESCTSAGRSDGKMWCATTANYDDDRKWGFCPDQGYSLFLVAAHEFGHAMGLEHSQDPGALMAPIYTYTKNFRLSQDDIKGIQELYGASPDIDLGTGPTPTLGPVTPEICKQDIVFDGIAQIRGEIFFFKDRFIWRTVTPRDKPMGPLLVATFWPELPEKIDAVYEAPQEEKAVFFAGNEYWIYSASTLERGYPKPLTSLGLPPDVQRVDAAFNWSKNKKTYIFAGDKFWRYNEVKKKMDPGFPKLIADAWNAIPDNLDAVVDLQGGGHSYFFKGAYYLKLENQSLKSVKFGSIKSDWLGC
Thrombin FP – counter-screen for RPN11 inhibitors: inhibition of bovine thrombin; shares compounds with Rpn11 inh; bovine thrombin cleavage of Ub4-pepOG, fluorescence polarization; inhibition, % at 20 µM; hit rate 13% among 1,900; AID 602333;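 active means mean inhibition at least 40% at 20 µM, or signal 3 deviations below plate average, so some actives read negative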
A number is an active result; . = inactive; ? = inconclusive; / = no result shown. Sampled rows, rich in hits. Any-hit rate of the full collection: about 2.1%. Unless noted, no stated cut-off is given here; in the data, active means inhibition above about 40%; inactive means the rest.

SMILES | Myeloid diff MLP | TPT1 inh | HNF4A DNA FP | Rpn11 inh | Rpn11 inh conf | MMP-2 counter | Thrombin FP
CS(=O)(=O)C1=NSC2=NC(=O)/C(=C\c3ccc(OC(=O)c4ccco4)c(Br)c3)C(=N)N21 | . | . | 35 | 71 | . | . | .
CCCn1c(NC(=O)C2COc3ccccc3O2)nc2ccccc21 (stereo not given) | . | . | . | 104 | . | . | .
Cc1ccc(-n2cccc2/C=C2/C(=N)N3C(=NC2=O)SN=C3S(C)(=O)=O)cc1 | . | . | . | 61 | 63 | . | .
N=c1occ(C(=O)c2cc(F)ccc2O)cc1C(=O)NC1CCCCC1 | . | . | . | . | / | / | /
Cc1cccc(-c2nc(Nc3cccc(O)c3)c3ccccc3n2)c1 | . | . | . | 60 | . | . | .
Cc1ccc[n+](CC(=O)c2ccccc2)c1 | / | . | / | / | / | / | /
CCOc1ccc(CC(=O)Nc2nccs2)cc1OCC | . | . | . | . | / | / | /
COc1ccc2c(c1OC)C(=O)N(c1ccc(C)c(C)c1)C2=O | . | . | . | . | / | / | /
CCc1ccc(N2CC(C)Cn3c2nc2c3c(=O)[nH]c(=O)n2C)cc1 (stereo not given) | . | . | . | . | / | / | /
Cc1cc(C)cc(C(=O)NCC(=O)OCC(=O)NC2CC2)c1 | . | / | . | . | / | / | /
CN1C(=O)[C@H]2[C@@H](c3ccc(C(F)(F)F)cc3)N[C@]3(CCCN(Cc4ccco4)C3=O)[C@H]2C1=O | . | / | . | . | / | / | /
COc1cccc(C(N)c2nc(-c3csc4ccccc34)cs2)c1 (stereo not given) | . | / | . | . | / | / | /
O=C(Nc1nc2ccsc2c(=O)s1)c1ccc(F)cc1 | . | . | . | 43 | . | . | .
CC(C)CS(=O)(=O)C1=NSC2=NC(=O)/C(=C\c3ccc(OC(=O)c4ccco4)cc3)C(=N)N21 | . | . | . | . | / | / | /
Cc1cccc(N2CCN(S(=O)(=O)c3cc4c(cc3Cl)NC(=O)CO4)CC2)c1C | . | . | . | 44 | . | . | .
Cc1nn2c(N3CCCC3)c3c(nc2c1-c1ccccc1)CCC3 | . | . | . | 110 | . | . | .
C=CCn1sc(=N)c(C#N)c1N | . | . | . | 60 | . | . | .
COC(=O)c1ccc(NC(=O)c2cn(-c3ccccc3)nc2-c2ccncc2)cc1 | . | . | . | 54 | . | . | .
O=C(NNC(=O)C1CC1)c1cc(=O)[nH]c2ccccc12 | . | / | . | . | / | / | /
CCNC(=S)NNC(=O)c1cccc(Br)c1 | . | . | . | 28 | . | . | .
Cc1ccc(NC(=O)C2CCN(c3ncnc4sc(C)c(C)c34)CC2)cc1S(=O)(=O)N(C)C | . | . | . | . | / | / | /
Cc1ccc(S(=O)(=O)N2C[C@@H]3CCCC[C@@H]3[C@@H](C)[C@H]2c2cn(Cc3ccccc3)c3ccccc23)cc1 | ? | / | . | . | / | / | /
COc1ccc(C=O)cc1COc1ccc(F)cc1F | . | . | . | . | / | / | /
CCCCCCCCCC(=O)O | . | / | . | . | / | / | /
C=CC[C@H](CC(=O)NCCO)C(=O)N[C@@H](COC(=O)[C@H](CC=C)CC(=O)OC(C)(C)C)Cc1c[nH]c2ccccc12 | . | / | . | . | / | / | /
SMILES | Myeloid diff MLP | TPT1 inh | HNF4A DNA FP | Rpn11 inh | Rpn11 inh conf | MMP-2 counter | Thrombin FP
CC(C)Cn1c(N)c(C=O)c(=O)[nH]c1=O | . | . | . | . | / | / | /
Cc1ccc(-n2ncc3c(SCC(N)=O)ncnc32)cc1C | . | / | . | . | / | / | /
OC(c1cccc(Cl)c1)c1ncc(-c2ccc(C(F)(F)F)cc2)[nH]1 (stereo not given) | . | / | . | . | / | / | /
Nc1ncnc(Sc2ccc(Cl)cc2)c1[N+](=O)[O-] | ? | . | . | 44 | . | . | .
Cc1cc(C)n(-c2cc(N3CCN(C(=O)c4ccccc4C)CC3)ccc2[N+](=O)[O-])n1 | . | . | . | . | / | / | /
CN(C)C(=O)c1cccc(-c2cnc3c(NC=O)cc(-c4ccccc4Cl)cn23)c1 | . | / | . | . | / | / | /
O=C(COC(=O)c1ccccc1Br)NC1CCCCCCC1 | . | / | . | . | / | / | /
NS(=O)(=O)c1ccc(N=Nc2ccc(O)c3ncccc23)cc1 | ? | . | . | 86 | 70 | 55 | .
O=C(Cc1cccs1)N1CCC(c2nc3c(nnn3Cc3ccccc3)c(=O)[nH]2)CC1 | . | . | . | 53 | . | . | .
COC(=O)c1c(NC(=O)c2ccc(N(C)S(=O)(=O)c3ccc(C)cc3)cc2)sc2c1CCCC2 | . | . | . | . | / | / | /
CCN(CC)S(=O)(=O)c1cc(OC)ccc1N=Nc1ccc(O)c2ncccc12 | / | / | . | 50 | 48 | 43 | .
Cc1ccc(S(=O)(=O)N(C)CC(=O)O/N=C(\N)c2cccc([N+](=O)[O-])c2)cc1 | . | . | . | 196 | . | . | .
Fc1ccc(Nc2nc(-c3ccncc3)nc3ccccc23)cc1F | . | . | . | 80 | . | . | .
Cc1cc(NC(=O)CN2C(=O)/C(=C/c3cccc(Br)c3)SC2=S)no1 | . | . | . | 45 | . | . | .
CCn1nc(CC(=O)O)c2ccccc2c1=O | . | . | . | 47 | . | . | .
CCc1ccc(-n2cccc2/C=C2/C(=N)N3C(=NC2=O)SN=C3S(C)(=O)=O)cc1 | . | . | . | 60 | 64 | . | 45
Cn1cnnc1SCC(=O)Nc1ccc2nc(SCc3ccccc3)sc2c1 | . | . | . | 64 | . | . | .
O=[N+]([O-])c1ccc2nc(NN=Cc3ccc(O)cc3)sc2c1 | ? | / | . | . | / | / | /
Cc1cc(C)cc(-n2cccc2/C=C2/C(=N)N3C(=NC2=O)SN=C3S(C)(=O)=O)c1 | . | . | . | 51 | 53 | . | .
COc1cccc(-c2c(-c3ccccc3OC)ncn2Cc2cccc(-c3ccccc3)c2)c1 | . | / | . | / | / | / | /
CCCNC(=O)/C(C#N)=C1\N=C(NC(=O)c2ccco2)c2ccccc21 | . | . | . | . | / | / | /
CCC(C)(C)NC(=O)C(c1ccc(F)cc1)N(Cc1ccccc1)C(=O)c1cnccn1 (stereo not given) | . | . | . | . | / | / | /
O=C(Nc1ccc(Oc2ccc(NC(=O)Nc3ccccc3Cl)cc2)cc1)Nc1ccccc1Cl | . | . | . | . | / | / | /
CC1(C)OC(C)(C)/C(=C/Nc2ccccc2)C1=O | . | . | . | . | / | / | /
CC(C)c1ccc(N(CC(=O)N/N=C/c2ccc(OC3CSC3)cc2)S(=O)(=O)c2ccccc2)cc1 | . | . | . | 40 | . | . | .
CCN1C(=O)C(CC(=O)Nc2ccc(OC)cc2)N(Cc2ccc3c(c2)OCO3)C1=S (stereo not given) | . | . | . | . | / | / | /
CC(=O)Nc1ccc2nc(NC(=O)c3ccc([N+](=O)[O-])o3)sc2c1 | . | . | . | . | / | / | /
Cc1ccc(S(=O)(=O)N2CCN(C(=O)COC(=O)/C=C/c3ccc([N+](=O)[O-])cc3)CC2)c(C)c1 | . | / | . | 65 | . | . | .
COc1ccc(OC)c(C(=O)NC(CC(N)=O)c2ccc(N3CCN(c4ccc(F)cc4)CC3)c([N+](=O)[O-])c2)c1 (stereo not given) | . | . | . | . | / | / | /
CS(=O)(=O)C1=NSC2=NC(=O)/C(=C\c3cccn3-c3ccccc3Cl)C(=N)N21 | . | . | . | 59 | 79 | . | .
